Experimental data taken from PubChem BioAssay (Tox21).
Inconclusive results are not listed. Calls of active or inactive are those of the source. The call rests on the fitted dose curve; in most records, active means well fitted curve in the direction sought with a large enough effect in the repeat runs; inconclusive means weak or mixed curves; inactive means no such curve, though single readings can be large; an effect the other way counts as inactive or inconclusive.

Key:
[1] = qHTS RealTime-Glo MT Cell Viability Assay in HepG2 cells - 40 hour (AID 1224870); further: nearly all actives have a fitted effect of over 50% in size
Outline: (§1)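 Real-time viability: cells seeded at 600 per well together with NanoLuc and cell-permeant prosubstrate, compounds added after 5 h incubation. Luminescence tracked at 0, 8, 16, 24, 32 and 40 h of exposure.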

[2] = A CellTox Green Cytotoxicity Assay to monitor cytotoxicity in HEK293 cells - 40 hour (AID 1224871); further: nearly all actives have a fitted effect of over 45% in size
Outline: (§2)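 Cells (HEK293, 600/well) and dye reagent are dispensed together. After 5 h at 37 C, 23 nL compound is pinned in. Plates stay at 37 C for 40 h with fluorescence read at 0h, 8h, 16h, 24h, 32h and 40h.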

[3] = qHTS RealTime-Glo MT Cell Viability Assay in HEK293 cells - 16 hour (AID 1224872); further: top concentration of the series differs between compounds; nearly all actives have a fitted effect of over 50% in size
Outline: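 Viability tracked continuously by luminescence as live cells reduce a prosubstrate for NanoLuc; HEK293 cells preincubated 5 h, compound-treated at 37 C, and read at 0, 8, 16, 24, 32 and 40 h.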

[4] = qHTS RealTime-Glo MT Cell Viability Assay in HepG2 cells - 8 hour (AID 1224873); further: nearly all actives have a fitted effect of over 55% in size
Outline: as §1

[5] = qHTS RealTime-Glo MT Cell Viability Assay in HEK293 cells - 40 hour (AID 1224874); details: RealTime-Glo luminescence; max response: stronger effect = lower value; further: nearly all actives have a fitted effect of over 50% in size
Outline: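 Real-time viability in HEK293: signal arises when living cells convert a prosubstrate for NanoLuc in the medium, so luminescence tracks viable cell number. Compound (23 nL, DMSO) added 5 h post-seeding; kinetic reads at 0–40 h, 37 C.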

[6] = A CellTox Green Cytotoxicity Assay to monitor cytotoxicity in HEK293 cells - 24 hour (AID 1224875); further: series mostly up to about 77 µM; nearly all actives have a fitted effect of over 45% in size
Outline: as §2

[7] = A CellTox Green Cytotoxicity Assay to monitor cytotoxicity in HepG2 cells - 16 hour (AID 1224876); further: nearly all actives have a fitted effect of over 45% in size
Outline: (§3)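 Cells and non-lytic dye reagent are dispensed together (600 HepG2 cells/well) and incubated 5 h before DMSO compound transfer. Kinetic fluorescence is then recorded in the same wells during 40 h at 37 C.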

[8] = qHTS RealTime-Glo MT Cell Viability Assay in HepG2 cells - 32 hour (AID 1224877); further: nearly all actives have a fitted effect of over 55% in size
Outline: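 Viability was tracked continuously by NanoLuc luminescence from prosubstrate reduced by living HepG2 cells, at successive time points over 40 h of compound exposure. Cells with reagent were preincubated 5 h at 37 °C before compound addition.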

[9] = A CellTox Green Cytotoxicity Assay to monitor cytotoxicity in HepG2 cells - 24 hour (AID 1224878); further: nearly all actives have a fitted effect of over 45% in size
Outline: as §3

[10] = A CellTox Green Cytotoxicity Assay to monitor cytotoxicity in HepG2 cells - 40 hour (AID 1224879); further: nearly all actives have a fitted effect of over 40% in size
Outline: as §3
On the % scale 0 is the no-effect control and ±100 the full control effect.

COc1ccc2cc(C=O)ccc2c1
inactive: Potency [1] | Potency [2] | Potency [3] | outcome [4] | max response [5] 2.85% | Potency [6] | Potency [7] | Potency [8] | Potency [9] | Potency [10]

CC(C)c1ccc2oc3nc(N)c(C(=O)O)cc3c(=O)c2c1
inactive: Potency [1] | Potency [2] | Potency [3] | outcome [4] | max response [5] 13% | Potency [6] | Potency [7] | Potency [8] | Potency [9] | Potency [10]

CC(C=O)Cc1ccc(C(C)C)cc1 (stereo unspecified)
inactive: Potency [1] | Potency [2] | Potency [3] | outcome [4] | max response [5] 18.5% | Potency [6] | Potency [7] | Potency [8] | Potency [9] | Potency [10]

CCN(CC)C(=O)c1ccc(O)c(OC)c1
inactive: Potency [1] | Potency [2] | Potency [3] | outcome [4] | max response [5] 1.73% | Potency [6] | Potency [7] | Potency [8] | Potency [9] | Potency [10]

Cc1nccn1CC1CCc2c(c3ccccc3n2C)C1=O (stereo unspecified)
inactive: Potency [1] | Potency [2] | Potency [3] | outcome [4] | Potency [6] | Potency [7] | Potency [8] | Potency [9] | Potency [10]

CC(C)(O)C(=O)c1ccc(OCCO)cc1
inactive: Potency [1] | Potency [2] | Potency [3] | outcome [4] | max response [5] 6.03% | Potency [6] | Potency [7] | Potency [9]

Cc1c(C)n(CCN(C)C)c2ccc(C(=O)OCCN(C)C)cc12
inactive: Potency [1] | Potency [2] | Potency [3] | outcome [4] | Potency [6] | Potency [7] | Potency [8] | Potency [9]

COc1cc(CCC(C)=O)ccc1O
inactive: Potency [1] | Potency [2] | Potency [3] | outcome [4] | max response [5] -0.231% | Potency [6] | Potency [7] | Potency [9] | Potency [10]

CCCCCCCCCCCCCCCCCCOCC(O)CO (stereo unspecified)
inactive: Potency [1] | Potency [2] | Potency [3] | outcome [4] | max response [5] -20.9% | Potency [6] | Potency [8] | Potency [10]

Cc1ccc(N)cc1[N+](=O)[O-]
inactive: Potency [1] | Potency [2] | Potency [3] | outcome [4] | max response [5] -16.8% | Potency [6] | Potency [7] | Potency [8] | Potency [9] | Potency [10]

CC(O)CN(CCCN(C)C)CCCN(C)C (stereo unspecified)
inactive: Potency [1] | Potency [2] | Potency [3] | outcome [4] | max response [5] -1.59% | Potency [6] | Potency [7] | Potency [8] | Potency [9] | Potency [10]

OC1OC[C@@H](O)[C@H](O)[C@H]1O (stereo partly specified)
inactive: Potency [1] | Potency [2] | Potency [3] | outcome [4] | max response [5] 0.611% | Potency [6] | Potency [7] | Potency [9] | Potency [10]
